Results from PubChem BioAssay (NCI).
The panel holds about 83,000 compounds, 20% with a hit somewhere; the sample as a whole holds those more often.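 48-hour exposure, single concentration, 96-well plates; percent growth endpoint where 0 means no net growth. Active: below 10.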 A number with no mark means an inactive call. The source made the active and inactive calls.

Assays:
Assay in all cases: NCI-60 one-dose screen, 48 h (100 = growth as untreated, 0 = no growth, -100 = all killed)
Conditions in all cases: 10 µM unless noted
[1] = system: NCI/ADR-RES ovarian
[2] = system: T-47D breast
[3] = system: BT-549 breast
[4] = system: MDA-MB-435 melanoma
[5] = system: SW-620 colon
[6] = system: MCF7 breast
[7] = system: HCT-116 colon
[8] = system: HCC-2998 colon
[9] = system: KM12 colon

Row | SMILES | growth [1] | growth [2] | growth [3] | growth [4] | growth [5] | growth [6] | growth [7] | growth [8] | growth [9]
1 | O=P1(NCCCl)OCCCN1CCCl (centres undefined) | 110% | 105% | 104% | 107% | 98% | 101% | 106% | 107% | 103%
2 | Nc1nc([Se])c2ncn(C3OC(CO)C(O)C3O)c2n1 (centres undefined) | 41.5% | 93.5% | 69.7% | 74.3% | 82.1% | 42.9% | 28.1% | 88.7% | 82.5%
3 | C/C(Cc1ccc(Cl)cc1)=C(\c1ccc(OCCN2CCOCC2)cc1)c1ccc(OC(=O)Cc2ccccc2)cc1 | 98.7% | 66% | 96.9% | 98.6% | 96.5% | 69.4% | 86.1% | 91.3% | 98%
4 | COc1ccc(/C=C\c2cc(OC)c(OC)c(OC)c2)c(NS(=O)(=O)c2ccc(C)cc2)c1O | 7.57% (active) | 96.4% | 30.6% | -33.1% (active) | 24.9% | 14.3% | 8.54% (active) | 18.7% | 3.96% (active)
5 | CCOC(=O)[C@@H](C)C[C@H](Cc1ccccc1)NC(=O)c1csc([C@@H](C[C@H](C(C)C)N(C)C(=O)[C@H](CC)NC(=O)[C@H]2CCCCN2C)OC(C)=O)n1 | 7.74% (active) | 53.1% | -18.9% (active) | -35.7% (active) | 30.3% | 18.8% | -7.81% (active) | 3.85% (active) | 4.85% (active)
6 | CCCCCCCCCCCCCCCCCC1OC[C@H](COC(=O)O[C@@H](C(=O)O[C@H]2C[C@@]3(O)[C@@H](OC(=O)c4ccccc4)[C@@H]4[C@]5(OC(C)=O)CO[C@@H]5C[C@H](O)[C@@]4(C)C(=O)[C@H](OC(C)=O)C(=C2C)C3(C)C)[C@@H](NC(=O)c2ccccc2)c2ccccc2)O1 (some centres undefined) | 103% | 50.4% | 53.8% | -29.7% (active) | 46.9% | 25.9% | 17.8% | 54.1% | 26.4%
7 | C#Cc1ccc2c(c1)C(c1ccccc1)=NCC(=O)N2C | 17.1% | 51.6% | 45.2% | 11.4% | 30.6% | 18.4% | 18.9% | 70.5% | 28.8%
8 | COc1ccc(C(O)(C(=O)O)c2ccc(OC)cc2)cc1 | 97.8% | 76.4% | 106% | 102% | 95.2% | 88.6% | 83.2% | 90.6% | 87.7%
9 | CCCCCCCCCCCCCCCCCC1OC[C@@H](COC(=O)O[C@@H](C(=O)O[C@H]2C[C@@]3(O)[C@@H](OC(=O)c4ccccc4)[C@@H]4[C@]5(OC(C)=O)CO[C@@H]5C[C@H](O)[C@@]4(C)C(=O)[C@H](OC(C)=O)C(=C2C)C3(C)C)[C@@H](NC(=O)c2ccccc2)c2ccccc2)O1 (some centres undefined) | 106% | 51.9% | 55.2% | -41.2% (active) | 45.7% | 24.9% | 23.4% | 56.8% | 28.7%
10 | CC(C)[C@@H]1NC(=O)[C@]2(C)CSC(=N2)c2csc(n2)CNC(=O)C[C@@H](/C=C/CCS)OC1=O | 52% | -17.9% (active) | 41.7% | 5.9% (active) | 1.33% (active) | 13.9% | -34.8% (active) | -48% (active) | 1.21% (active)
11 | Clc1cccc(Cl)c1Cl | 105% | 85.8% | 102% | 105% | 105% | 93.5% | 98.9% | 99.8% | 100%
12 | COC(=O)[C@H](Cc1ccccc1)NNC(=O)c1csc([C@@H](C[C@H](C(C)C)N(C)C(=O)[C@@H](NC(=O)[C@H]2CCCCN2C)C2CC2)OC(C)=O)n1 | 32.9% | 37.7% | -0.476% (active) | -55.8% (active) | 24.4% | 16.3% | 1.19% (active) | 10.8% | 5.13% (active)
13 | CC[C@]12C=CCN3CC[C@@]4(c5ccc(OC)cc5N(C)[C@H]4[C@@](O)(C(=O)OC)[C@@H]1OC(=O)CCCC[P+](c1ccccc1)(c1ccccc1)c1ccccc1)[C@@H]32 | 91.6% | 4.99% (active) | -1.04% (active) | -19.7% (active) | 29.4% | 4.69% (active) | 8.03% (active) | 15.9% | 3.15% (active)
14 | Clc1cc(N2CC2)nc(N2CC2)n1 | 71.7% | 87.3% | 71.8% | 93.7% | 61.6% | 34.2% | 64.9% | 78.2% | 97.3%
15 | c1ccc(COc2ccc3[nH]cc(CCN(Cc4ccccc4)Cc4ccccc4)c3c2)cc1 | 91.4% | 62.9% | 103% | 102% | 90.5% | 79.3% | 60.3% | 99.7% | 88%
16 | CC1(C)N=C(N)N=C(N)N1c1ccc(CCC(=O)Nc2ccc(S(=O)(=O)F)cc2)c(Cl)c1 | 58.4% | 70.5% | 51% | 37.7% | 24.8% | 15.1% | 26.8% | 14.3% | 12.2%
17 | CCOC(=O)[C@@H](C)C[C@H](Cc1ccccc1)NC(=O)c1csc([C@@H](C[C@H](C(C)C)N(C)C(=O)[C@@H](NC(=O)[C@H]2C[C@H](O)CCN2C)C(C)C)OC(C)=O)n1 | 45.3% | 79.4% | -31.9% (active) | -40.9% (active) | 25.1% | 20% | -12.6% (active) | 19.6% | 5.96% (active)
18 | COc1cc(C=Nc2cccc(Br)c2)ccc1N(CCCl)CCCl | 80.7% | 91.3% | 85.5% | 103% | 74.5% | 66.6% | 87% | 60.1% | 40.6%
19 | NC(=O)c1c(Br)n(C2OC(CO)C(O)C2O)c2ncnc(N)c12 (centres undefined) | 8.09% (active) | -14.7% (active) | -16.1% (active) | 1.13% (active) | 1.1% (active) | -18.6% (active) | 3.73% (active) | 18.4% | -8.13% (active)
20 | O=C(NCCN1CC1)C(=O)NCCN1CC1 | 79.5% | 88.2% | 88.7% | 106% | 84.7% | 65.8% | 87.9% | 89.1% | 97.8%
21 | CCOC(=O)[C@@H](C)C[C@H](Cc1ccccc1)NC(=O)c1csc([C@@H](C[C@H](C(C)C)N(C)C(=O)[C@@H](NC(=O)[C@H]2CCCCN2C)C(C)(C)C)OC(C)=O)n1 | 6.69% (active) | 62.7% | -27.2% (active) | -66.4% (active) | 26.2% | 13.8% | 2.35% (active) | -2.49% (active) | 3.85% (active)
22 | C=CC[n+]1ccc(-c2cc[n+](CC=C)cc2)cc1 | 111% | 82.1% | 109% | 104% | 114% | 89.7% | 98.5% | 95.4% | 65.3%
23 | N#CC1(C#N)C(c2ccc(N(CCCl)CCCl)cc2)OC23CCCCC2C1(C#N)C(=N)O3 (centres undefined) | 71% | 65.6% | 84.6% | 101% | 88.6% | 49.3% | 89.2% | 95.2% | 100%
24 | C[C@]12CCc3nc(Nc4ccccc4F)sc3C1=CC[C@@H]1[C@@H]2CC[C@]2(C)C(=O)CC[C@@H]12 | 73.9% | 37.5% | 66.2% | 52.5% | -12.6% (active) | 12.5% | -22.4% (active) | 80.1% | 42.5%
25 | C/C(=C\c1ccn(-c2ccccc2N)n1)[C@@H]1C[C@@H]2O[C@]2(C)CCC[C@H](C)[C@H](O)[C@@H](C)C(=O)C(C)(C)[C@@H](O)CC(=O)O1 | -4.02% (active) | 36.4% | 15% | -46.6% (active) | 38.3% | 18.6% | 12.1% | 3.48% (active) | 14.6%
26 | Cc1cc(N(CCCl)CCCl)ccc1C=Nc1ccccc1-c1ccccc1 | 59.8% | 27.5% | 83.7% | 93.5% | 67% | 39.1% | 75.8% | 96.9% | 97.3%
